NIH3T3 tox = kills NIH 3T3 cells; NIH 3T3 viability, CellTiter-Glo ATP luminescence, 48-72 h; Potency, µM (top dose mostly 96.7 µM), inactives show top-dose activity change, negative = cytotoxicity, usual class: inhibitors; 4.3% of 94,000 active; further: nearly all actives have a fitted effect of over 55% in size
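First NIH 3T3 cells are plated at 400 cells/well; next compound is pinned in; then plates incubate 48 or 72 hr at 37 °C; finally CellTiter-Glo is added and luminescence read after 10 min.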
HEK cytotox = cytotoxic compounds in HEK 293 cells; HEK 293 viability, ATP luminescence (CellTiter-Glo), 48-72 h; 6.6% of 94,000 active; Potency, µM (series often up to 115 µM), for the others: at the top dose activity change, negative = cytotoxicity, usual class: inhibitors; further: nearly all actives have a fitted effect of over 60% in size
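ATP-coupled CellTiter-Glo luminescence served as viability read-out, recorded 10 min after reagent addition at room temperature. HEK 293 cells, 250 cells/well, had been incubated with pintool-transferred compound for 48 or 72 hr at 37 degree Celsius.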
NPR1 antag = blocks ANP-stimulated signaling of human Npr1 receptor | P16066 | HEK293 hNpr1 GloSensor cGMP, ANP-stimulated luminescence | Potency, µM (highest dose often 46.3 µM), without a hit: top-dose activity change, negative = inhibition, most hits filed as inhibitors | 1.6% of 76,000 active | AID 1347048; calls by dose curve; further: nearly all actives have a fitted effect of over 60% in size
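Compound pre-incubated 30 min at room temperature on GloSensor-loaded HEK293 cells stably carrying hNpr1 and the pGS-40F cGMP biosensor. Stimulation uses hNppA at 0.1 nM final; luminescence is taken at baseline and 20 min post-agonist.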
FLuc inh = blocks purified firefly luciferase enzyme activity; P08659; purified P. pyralis luciferase, luminescence, biochemical; Potency, µM (titrated, usually from 115 µM), usual class: inhibitors; 2.5% of 76,000 active; further: nearly all actives have a fitted effect of over 65% in size
Target sequence (P08659 whole entry, looked up): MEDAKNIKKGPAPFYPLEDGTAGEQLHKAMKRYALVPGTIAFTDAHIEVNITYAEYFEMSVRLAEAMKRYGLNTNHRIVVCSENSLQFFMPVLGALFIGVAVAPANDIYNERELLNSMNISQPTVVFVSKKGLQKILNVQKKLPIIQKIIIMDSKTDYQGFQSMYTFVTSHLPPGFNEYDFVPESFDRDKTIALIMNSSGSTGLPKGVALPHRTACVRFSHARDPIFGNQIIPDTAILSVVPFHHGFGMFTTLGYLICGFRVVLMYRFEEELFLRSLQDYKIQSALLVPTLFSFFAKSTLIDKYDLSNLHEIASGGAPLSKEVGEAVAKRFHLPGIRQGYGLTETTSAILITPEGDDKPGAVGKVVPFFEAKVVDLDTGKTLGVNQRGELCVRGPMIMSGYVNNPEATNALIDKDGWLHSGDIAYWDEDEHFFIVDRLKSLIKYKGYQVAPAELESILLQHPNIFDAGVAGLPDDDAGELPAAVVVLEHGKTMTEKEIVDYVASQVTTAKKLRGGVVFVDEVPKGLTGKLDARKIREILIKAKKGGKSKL
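Purified P. pyralis luciferase (10nM final) in 50mM Tris acetate pH 7.5, 10mM Mg acetate, 0.01% Tween-20, 0.05% BSA with 10uM D-luciferin and 10uM ATP. Compounds titrated qHTS. Luminescence imaged on CCD.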
The depositor's hits bear a star; i = inactive; ? = inconclusive; . = no result shown; [ ] = dose if it differs, or a comment. Most compounds without a hit are left out; they make up all but 11% or so of the library. Unless noted, the call rests on the fitted dose curve; in most records, active means well fitted curve in the direction sought with a large enough effect; inconclusive means small, poorly fitted or top-dose-only effect, or another doubt; inactive means no such curve, though single readings can be large; an effect the other way counts as inactive or inconclusive. On the % scale 0 is the no-effect control and ±100 the full control effect; potency means the concentration at half of the fitted maximal effect.

SMILES	NIH3T3 tox	HEK cytotox	NPR1 antag	FLuc inh
CCc1nc2c(c(-c3ccc(O)cc3)n1)CN(C(=O)c1ccc(OC)cc1)CC2	-18%	?	.	.
COc1cccc(-c2ncc3c(n2)OCCN(c2ccccc2)C3=O)c1OC	79µM*	?	-9%[70.6 µM]	?
Cc1noc(C)c1S(=O)(=O)N1CCC2(CC1)N(c1ccccc1)C(=O)CS2=O (stereo not given)	i	i	.	.
COc1ccc(Cl)cc1C(=O)N1CCC2(CC1)NC(=O)N(c1cccc(F)c1)N2	?	?	5%	i
Fc1cccc(CN2CCNc3cc(Nc4ccccc4)ncc3C2)c1	45µM*	40µM*	-22%[70.6 µM]	32µM*
COc1ccc(CNC(=O)C2CCCN(c3nccc(Nc4ccc(OC)cc4)n3)C2)cc1 (stereo not given)	?	28µM*	.	.
Cc1cccc(-c2cccc(CN3CCC(N[S+](=O)([O-])c4cccc(C(F)(F)F)c4)CC3)c2)c1	11µM*	?	.	.
CNC(=O)c1cc(C)nc2onc(C3CCN(C(=O)Cc4ccc(F)cc4)C3)c12 (stereo not given)	-16%	0%	.	.
COCCNC(=O)c1cc(-c2cccc(C(F)(F)F)c2)c2cccn2n1	?	32µM*	.	.
O=C(O)c1ccc(CN2C[C@@H](F)[C@@H](OCc3nc4ccc(C(F)(F)F)cc4[nH]3)C2)cc1	-13%	-5%	1%	i
Cc1ccc(S(=O)(=O)N(C)C2CCCc3ccccc32)cc1 (stereo not given)	?	89µM*	-9%[70.6 µM]	i
O=C(NC1CCCC1)N1CC(Oc2cccc(-c3nc(-c4ccccc4)no3)c2)C1	?	?	1%	i
COc1ccc(Cn2c(C3CCN(C(=O)c4cc(Cl)ccc4F)CC3)n[nH]c2=O)cc1	-31%	?	-6%	i
Cc1nc(CC2CCN(C(=O)c3cc4c(s3)CCC(C)C4)CC2)no1 (stereo not given)	?	?	-2%	40µM*
COc1cccc(CNC(=O)Nc2cccc(-c3ccc(N4CCCCC4)nn3)c2)c1	?	32µM*	10µM*	0.25µM*
O=C(c1ccc(C2CCCNC2)cc1)N1CCC(Oc2cccc(F)c2)CC1 (stereo not given)	40µM*	28µM*	-14%	i
Cc1ccc(-c2cc(N3CCCN(C(=O)c4ccccc4C)CC3)n[nH]2)cc1C	40µM*	32µM*	?	i
CC(=O)N1CCN(c2ccc3nnc(C4CC4)n3n2)CC1	-15%[138 µM]	0%[172 µM]	.	.
COC(=O)c1ccc2nc(CO[C@H]3CN(Cc4ccc(C(F)(F)F)cc4)C[C@H]3F)[nH]c2c1	?	50µM*	?	i
COc1ccccc1-c1cc2c(ccn2C)c(C(=O)NCCc2cnc[nH]2)n1	?	?	-2%[70.6 µM]	i
CC(C)c1cc(C(=O)NCC2OCCc3ccccc32)nc2ncnn12 (stereo not given)	-19%	-20%	-6%	i
CC(=O)Oc1c(-c2ccc(NC(=O)c3ccco3)cc2)c(C2CC2)nn1-c1cccc(C)c1	?	?	-4%	i
COc1ccc(-c2noc(CCCC(=O)N3CCC(c4nc(C5CCOCC5)no4)C3)n2)cc1OC (stereo not given)	?	?	-27%	i
O=C1[C@@H]2C[C@@H](CN2C(=O)c2ccccn2)Oc2ccccc2N1Cc1ccc(OC(F)(F)F)cc1	-19%	?	4%	i
CC1=NS(=O)(=O)N(C)C=C1C(=O)OCc1nc(-c2ccccc2Cl)no1	-22%	?	-8%	i
SMILES	NIH3T3 tox	HEK cytotox	NPR1 antag	FLuc inh
Cc1cnc(-c2ccccc2)n1C1CCN(C(=O)Cc2cccc(F)c2)CC1	-29%	?	.	.
CC(=O)N1CCN(Cc2ccccc2-c2cccnc2)CC1	-13%[138 µM]	-1%[172 µM]	.	.
CC(C)c1noc(-c2cn(C3CCN(C(=O)c4cccc5[nH]ccc45)CC3)nn2)n1	-23%	45µM*	0%	i
O=C(NCc1cccnc1)c1cn2cc(-c3ccccc3)sc2n1	?	50µM*	.	.
CCc1nc2c(c(-c3ccc(O)cc3)n1)CN(C(=O)C1CCCC1)CC2	?	40µM*	.	.
O=C(c1coc(COc2ccc(F)cc2Cl)n1)N1CCCCO1	-1%	?	-17%	35µM*
COc1ccc(F)cc1-c1ccc(CN2CCC(NC(=O)c3ccc(C(F)(F)F)cc3)C2)cc1 (stereo not given)	?	20µM*	.	.
Clc1cc(NCC2CCCCCC2)n2nccc2n1	32µM*	?	-28%[70.6 µM]	i
O=C(NC1CCCC1)N1CCC(C(=O)N2CCC(c3nc4ncccc4[nH]3)CC2)C1 (stereo not given)	-25%	-2%	.	.
COc1ccc(-n2cc(CN3CCC(O)CC3)c(-c3cccc(F)c3)n2)cc1	79µM*	?	-1%	40µM*
O=C1CN(Cc2cccc(Cl)c2)CCN1c1ccc(Cl)nn1	?	-10%[172 µM]	12%[70.6 µM]	i
COc1ccc(CC(=O)N2CCCC(c3nn(-c4ccccn4)c(=O)[nH]3)C2)cc1 (stereo not given)	-8%	-3%	.	.
CN(C)CCNC(=O)c1cc(-c2ccccc2F)cc2c1OCCN2Cc1cccnc1	40µM*	63µM*	-25%[70.6 µM]	i
Fc1ccc(CNc2cc3c(cn2)CN(Cc2ccncc2)CCN3)cc1	-43%[138 µM]	-51%[172 µM]	2%[70.6 µM]	i
O=C(Nc1ccccc1F)N1CCCN(CCn2nc3n(c2=O)CCCC3)CC1	-10%	3%	.	.
Cc1ncccc1-c1nc2cc(C(=O)NC3CC3)ccc2o1	89µM*	?	.	.
O=C(NC1CC1)[C@@H]1C[C@H](Oc2cccnc2)CN1C(=O)c1cc2ccccc2[nH]1	-8%	i	.	.
COc1ccc(CC(=O)N2CCC(C(=O)N3CCC(c4nc5ccncc5[nH]4)C3)CC2)cc1 (stereo not given)	-19%	5%	.	.
CC[C@H]1CN(C(=O)Nc2cccc(C(F)(F)F)c2)CC[C@H]1CC(=O)NCc1ccc(OC)cc1	?	40µM*	?	i
Cc1cc(-c2cc3c(cn2)CN(Cc2ccccc2F)CCN3)ccn1	?	71µM*	-16%[70.6 µM]	25µM*
CCOC(=O)C1(Cc2cccc(Cl)c2)CCCN(C(=O)c2csc(C(C)=O)c2)C1 (stereo not given)	-19%	40µM*	-17%	?
COc1cccc(-c2ccc(NC(=O)C3CCCN(Cc4cc(C(C)C)n[nH]4)C3)cc2)c1 (stereo not given)	40µM*	22µM*	?	i
O=C(N[C@H]1CCN2C(=O)c3cc(-c4ccc(F)cc4F)ccc3NC(=O)[C@@H]2C1)c1cccs1	?	?	2%	i

Screens as filed in PubChem BioAssay.
